Assay [1] concerns the target Calcium/calmodulin-dependent protein kinase type 1 (Homo sapiens) (UniProt Q14012). The following applies: at 1 µM.
Assay [2] has the same target. The following applies: at 10 µM.
For assay [3], the target named is Calcium/calmodulin-dependent protein kinase type II subunit beta (Homo sapiens) (UniProt Q13554). The following applies: at 1 µM.
For assay [4] the target is unchanged. The following applies: at 10 µM.
In assay [5] the target is Calcium/calmodulin-dependent protein kinase type II subunit gamma (Homo sapiens) (UniProt Q13555). The following applies: at 1 µM.
Assay [6] shares this target. To be noted: at 10 µM.
Assay [7] addresses Calcium/calmodulin-dependent protein kinase type II subunit delta (Homo sapiens) (UniProt Q13557). The following applies: at 1 µM.
The target is the same in assay [8]. The following applies: at 10 µM.
The target of assay [9] is T1, Calcium/calmodulin-dependent protein kinase type IV (Homo sapiens) (UniProt Q16566).
T1 sequence (whole entry): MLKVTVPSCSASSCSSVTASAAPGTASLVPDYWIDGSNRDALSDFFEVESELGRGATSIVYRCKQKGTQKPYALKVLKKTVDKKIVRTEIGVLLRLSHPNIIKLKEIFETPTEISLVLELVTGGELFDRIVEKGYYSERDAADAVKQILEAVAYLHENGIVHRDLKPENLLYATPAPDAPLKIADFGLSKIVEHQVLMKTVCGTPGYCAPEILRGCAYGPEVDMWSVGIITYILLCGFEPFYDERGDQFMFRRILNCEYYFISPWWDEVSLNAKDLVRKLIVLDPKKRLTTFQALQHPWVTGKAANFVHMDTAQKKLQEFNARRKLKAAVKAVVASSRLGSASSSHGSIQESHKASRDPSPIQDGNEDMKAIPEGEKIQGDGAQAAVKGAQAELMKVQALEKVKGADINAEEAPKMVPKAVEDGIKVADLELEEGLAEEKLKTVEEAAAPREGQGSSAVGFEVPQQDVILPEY
The following applies: at 1 µM.

In assay [10] the target is T1, Calcium/calmodulin-dependent protein kinase type IV (Homo sapiens). The following applies: at 10 µM.

In general, residual activity refers to the signal under treatment as a percentage of the control signal.

Calcium/calmodulin-dependent protein kinase type 1 (Homo sapiens), sequence (Q14012 whole entry, looked up): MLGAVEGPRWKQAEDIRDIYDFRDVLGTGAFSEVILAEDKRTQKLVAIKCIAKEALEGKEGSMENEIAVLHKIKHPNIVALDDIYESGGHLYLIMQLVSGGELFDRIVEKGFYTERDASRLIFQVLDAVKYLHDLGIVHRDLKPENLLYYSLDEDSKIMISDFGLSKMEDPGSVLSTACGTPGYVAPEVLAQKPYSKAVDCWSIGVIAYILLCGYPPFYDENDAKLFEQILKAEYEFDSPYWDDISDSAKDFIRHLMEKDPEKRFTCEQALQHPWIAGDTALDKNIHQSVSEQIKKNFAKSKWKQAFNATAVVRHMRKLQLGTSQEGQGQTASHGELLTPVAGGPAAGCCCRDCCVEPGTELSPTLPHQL
Calcium/calmodulin-dependent protein kinase type II subunit delta (Homo sapiens), sequence (Q13557 whole entry): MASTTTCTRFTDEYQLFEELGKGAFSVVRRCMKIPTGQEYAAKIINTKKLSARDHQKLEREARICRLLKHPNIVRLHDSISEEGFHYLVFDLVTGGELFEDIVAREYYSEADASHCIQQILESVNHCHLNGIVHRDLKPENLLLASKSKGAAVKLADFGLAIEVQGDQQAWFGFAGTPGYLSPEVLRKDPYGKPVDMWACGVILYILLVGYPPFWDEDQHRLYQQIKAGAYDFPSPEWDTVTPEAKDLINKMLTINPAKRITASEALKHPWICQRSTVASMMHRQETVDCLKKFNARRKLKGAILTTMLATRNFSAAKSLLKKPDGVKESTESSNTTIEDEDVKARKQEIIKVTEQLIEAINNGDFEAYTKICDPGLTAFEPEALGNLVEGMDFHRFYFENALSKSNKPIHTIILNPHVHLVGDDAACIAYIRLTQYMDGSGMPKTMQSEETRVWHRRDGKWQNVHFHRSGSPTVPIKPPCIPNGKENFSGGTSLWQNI
Calcium/calmodulin-dependent protein kinase type II subunit gamma (Homo sapiens), sequence (Q13555 whole entry): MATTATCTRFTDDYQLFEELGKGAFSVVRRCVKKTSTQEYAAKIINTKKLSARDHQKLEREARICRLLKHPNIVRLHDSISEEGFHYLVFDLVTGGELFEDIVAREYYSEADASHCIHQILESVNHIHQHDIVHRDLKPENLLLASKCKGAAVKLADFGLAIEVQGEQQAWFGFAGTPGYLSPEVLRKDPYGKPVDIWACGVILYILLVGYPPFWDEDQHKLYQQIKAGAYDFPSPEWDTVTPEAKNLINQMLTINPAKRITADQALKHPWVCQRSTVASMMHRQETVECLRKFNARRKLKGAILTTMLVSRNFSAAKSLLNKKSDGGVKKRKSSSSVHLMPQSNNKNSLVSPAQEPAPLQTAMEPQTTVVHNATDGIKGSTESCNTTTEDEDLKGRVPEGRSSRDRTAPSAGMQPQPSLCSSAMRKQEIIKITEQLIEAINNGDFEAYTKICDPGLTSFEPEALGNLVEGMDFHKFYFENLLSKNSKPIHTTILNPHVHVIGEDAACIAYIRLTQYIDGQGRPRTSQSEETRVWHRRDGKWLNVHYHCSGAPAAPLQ
Calcium/calmodulin-dependent protein kinase type II subunit beta (Homo sapiens), sequence (Q13554 whole entry): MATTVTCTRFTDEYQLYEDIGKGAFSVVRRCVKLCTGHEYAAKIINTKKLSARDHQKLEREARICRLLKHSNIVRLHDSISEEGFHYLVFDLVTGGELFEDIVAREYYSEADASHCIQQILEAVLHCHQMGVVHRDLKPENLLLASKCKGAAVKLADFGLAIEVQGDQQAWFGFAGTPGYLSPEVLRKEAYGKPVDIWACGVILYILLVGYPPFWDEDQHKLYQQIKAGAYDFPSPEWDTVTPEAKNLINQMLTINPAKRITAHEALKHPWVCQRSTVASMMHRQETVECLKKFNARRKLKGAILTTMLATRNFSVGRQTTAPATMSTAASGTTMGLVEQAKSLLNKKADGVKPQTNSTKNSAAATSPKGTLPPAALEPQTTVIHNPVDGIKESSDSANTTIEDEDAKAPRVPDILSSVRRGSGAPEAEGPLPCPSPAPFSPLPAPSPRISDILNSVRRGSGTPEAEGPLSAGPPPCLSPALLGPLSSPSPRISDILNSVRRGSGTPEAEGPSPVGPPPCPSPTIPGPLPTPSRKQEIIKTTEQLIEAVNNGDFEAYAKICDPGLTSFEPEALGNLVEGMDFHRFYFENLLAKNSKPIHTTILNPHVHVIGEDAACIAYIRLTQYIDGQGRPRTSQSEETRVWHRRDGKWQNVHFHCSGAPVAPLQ

Regarding `O=c1[nH]c2ccccc2n1C1CCN(Cc2ccc(-c3nc4cc5[nH]cnc5cc4nc3-c3ccccc3)cc2)CC1`, the residual activity in [1] was 103%; in assay [2] it was -5%; in [3], 94%; in [4] it was 6%; in [5], 104%; in assay [6] it was 16%. Also, the residual activity in assay [7] was 102%; in assay [8], 2%; in assay [9] it was 130%; in assay [10], 49%.
As to `COC(=O)[C@@]1(O)C[C@H]2O[C@]1(C)n1c3ccccc3c3c4c(c5c6ccccc6n2c5c31)C(=O)NC4`, the residual activity in [1] is 6%; in assay [2] it was 1%; in assay [3], 0%; in assay [4] it was -1%; in assay [5], 1%; in assay [6], 0%. Further, the residual activity was determined as 0% in [7], 1% in assay [8], 24% in assay [9] and 11% in assay [10].
Consider `CN[C@@H]1C[C@H]2O[C@@](C)([C@@H]1OC)n1c3ccccc3c3c4c(c5c6ccccc6n2c5c31)C(=O)NC4`, for which the residual activity in assay [4] stood at 0%.
As to `CC(C)(C)c1cc(C=C(C#N)C#N)cc(Br)c1O`, the residual activity in assay [1] was 121%; in assay [2], 105%; in assay [5] it was 102%; in assay [6], 55%; in assay [7], 104%; in [8], 46%. Also, the residual activity in assay [9] worked out at 115%; in [10], 83%.
In the case of `C[S+]([O-])c1ccc(-c2nc(-c3ccc(F)cc3)c(-c3ccncc3)[nH]2)cc1` (stereo not given), the residual activity in assay [1] is 115%; in [2], 99%; in assay [3], 114%; in assay [4], 98%; in assay [5], 103%; in assay [6], 100%. For the same compound, the residual activity in [7] is 108%; in assay [8] it was 89%; in assay [9], 113%; in assay [10], 98%.
In the case of `CCn1cnc2c(Nc3cccc(Cl)c3)nc(N[C@@H]3CCCC[C@@H]3N)nc21`, the residual activity in assay [1] is 84%; in [2] it was 27%; in [3], 93%; in [4] it was 45%; in [5], 43%; in assay [6], 10%. Moreover, the residual activity in [7] is 44%; in assay [8] it was 10%; in assay [9], 77%; in assay [10], 17%.
With `CC(C)[C@H](CO)Nc1nc(Nc2cccc(Cl)c2)c2ncn(C(C)C)c2n1`, the residual activity in assay [1] was determined as 93%; in [2], 78%; in assay [3] it was 95%; in [4], 68%; in [5], 100%; in assay [6] it was 42%. Moreover, the residual activity in assay [7] worked out at 99%; in [8], 46%; in [10], 60%.
Consider `COc1cc(OC)c(/C=C2\C(=O)Nc3ccccc32)c(OC)c1`, for which the residual activity stood at 96% in assay [1]; 82% in [2]; 102% in assay [3]; 76% in assay [4]; 105% in assay [5]; 96% in assay [6]. Also, the residual activity in [7] worked out at 107%; in assay [8], 89%; in assay [10], 101%.
Take `CCc1nc(-c2ccc(OC)cc2)[nH]c1-c1ccncc1`: the residual activity in assay [1] was determined as 108%; in assay [2] it was 101%; in assay [4] it was 76%; in [7] it was 110%; in assay [8], 80%.
`c1cc(-c2cnn3cc(-c4ccc(OCCN5CCCCC5)cc4)cnc23)ccn1`: the residual activity in assay [2] was 61%; in assay [3], 48%; in assay [4] it was 8%; in assay [5], 39%; in assay [6], 7%; in assay [7] it was 40%. The results for the residual activity in assay [8] and in [10] were 6% and 87%, respectively.
As for `COc1cc2ncnc(Nc3ccc(OCc4ccccc4)cc3)c2cc1OC`, the residual activity is 92% in assay [1]; 57% in assay [2]; 106% in assay [3]; 95% in assay [4]; 109% in assay [5]; 93% in assay [6]. The residual activity turned out to be 100% in [7], 83% in assay [8], 92% in assay [9] and 91% in [10].
Consider `COc1ccc2c(c1)/C(=C/c1cnc[nH]1)C(=O)N2`, for which the residual activity is 77% in assay [2]; 49% in [5]; 10% in assay [6]; 42% in assay [7]; 8% in assay [8].
As for `O=C1c2ccccc2-c2nc3nnnn3nc21`, the residual activity in assay [1] came out at 107%; in [2], 100%; in assay [3], 105%; in assay [6], 105%; in assay [7] it was 104%; in [8] it was 103%. The residual activity in assay [9] was 122%; in assay [10] it was 113%.
For `COc1ccc2c(c[n+](C)c3c4cc5c(cc4ccc23)OCO5)c1OC`, the residual activity in [2] came out at 86%; in [3], 80%; in assay [4] it was 55%; in [6], 70%; in assay [8], 85%; in assay [10], 69%.
Take `O=[N+]([O-])/C=C/c1ccc2c(c1)OCO2`: the residual activity in assay [1] was found to be 108%; in assay [2], 84%; in assay [3], 90%; in assay [4] it was 84%; in assay [5] it was 107%; in assay [6], 100%. Moreover, the residual activity in assay [7] is 109%; in [8], 97%; in assay [9], 132%; in assay [10], 14%.
In the case of `O=C1NC(=O)c2c1c1c3ccccc3n3c1c1c2c2ccccc2n1C1CCC3O1`, the residual activity in assay [1] worked out at 63%; in assay [2] it was 48%; in assay [3], 32%; in assay [4], 32%; in assay [5], 0%; in [6] it was 1%. For the same compound, the residual activity is -1% in assay [7], 5% in assay [8], 90% in [9] and 100% in assay [10].
Turning to `N/C(=N\[N+](=O)[O-])N/N=C\c1ccc(-c2cccc([N+](=O)[O-])c2)o1`, the residual activity in assay [1] was found to be 93%; in assay [2], 49%; in assay [3], 92%; in [4], 76%; in [5], 91%; in assay [6] it was 53%.
In the case of `O=C1Nc2ccc3ncsc3c2/C1=C/c1c[nH]cn1`, the residual activity in assay [1] is 72%; in assay [2], 22%; in assay [3], 13%; in assay [4], 3%; in assay [5], 21%; in assay [6] it was -1%. In addition, the residual activity is 18% in assay [7], 4% in assay [8], 80% in [9] and 24% in [10].

The values are drawn from ChEMBL document CHEMBL2218924, “A broad activity screen in support of a chemogenomic map for kinase signalling research and drug discovery” (Biochem J, 2013).
